# Source: PubChem (National Center for Advancing Translational Sciences (NCATS))
# Most compounds without a hit are left out; they make up all but 19% or so of the library.
# TDP1 cell CPT: DT40-hTDP1 cell growth loss with CPT; actives 12% (n = 420,000); AID 686979; Potency, µM (top dose mostly 46.2 µM), without a hit: top-dose activity change, negative = growth inhibition, usual class: inhibitors; chicken DT40 Tdp1-/-;hTDP1 cells + 20 nM CPT, ATP luminescence, 48 h; also: potency is read from the fitted curve at half-maximal effect; nearly all actives have a fitted effect of over 55% in size
#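 Chicken DT40 Tdp1-/- cells complemented with human TDP1, 400 cells/well, exposed to compounds plus 20 nM camptothecin for at least 48 h at 37 C; viability read as ATP content by CellTiter-Glo luminescence.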
# DT40 TDP1 no CPT: qHTS for Inhibitors of human tyrosyl-DNA phosphodiesterase 1 (TDP1): qHTS in cells in absence of CPT | DT40 Tdp1-/- hTDP1 cells, no CPT, ATP luminescence, 48 h | Potency, µM (highest dose often 46.2 µM), inactives show at the highest dose activity change, negative = growth inhibition, usual class: inhibitors | actives 15% (n = 420,000); also: potency is read from the fitted curve at half-maximal effect; nearly all actives have a fitted effect of over 55% in size
#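 Growth kinetics read by CellTiter-Glo luminescence after ≥48 hr at 37 °C. Cells: DT40 Tdp1-/- stably carrying human TDP1, 400 per well, compound exposure in the absence of CPT (DMSO vehicle).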
# ELG1 DNA repair: ELG1-dependent DNA repair inhibition | actives 2.3% (n = 330,000) | AID 504467 | HEK293T ELG1-luciferase reporter, luminescence, 16 h; DNA damage induced by 5-fluorouridine | Potency, µM (series often up to 46.1 µM), for inactives: top-dose activity change, negative = inhibition, actives largely listed as inhibitors; also: potency is read from the fitted curve at half-maximal effect; nearly all actives have a fitted effect of over 55% in size
#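 Cells (2,000 per well) received 5-fluorouridine plus test compound or DMSO and were incubated 16 hr at 37 °C, 5% CO2. Luciferase activity was read by luminescence 30 min after ONE-Glo addition; signal suppression marked inhibition of damage-induced ELG1 function.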
# HT1080 IDH1KD tx: kills HT-1080 cells with IDH1 knockdown | actives 2% (n = 360,000) | AID 686971 | Potency, µM (highest dose often 46.1 µM), inactives show at the highest dose activity, negative = toxicity, hits mostly cytotoxic | HT-1080 IDH1 knockdown viability, ATP luminescence, 48 h;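 also: potency is read from the fitted curve at half-maximal effect; 0% = DMSO wells and -100% = cell-free medium wells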
#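 Cytotoxicity counter-line: IDH1KD HT-1080, 48 h, CellTiter-Glo. Curves classed by r2, magnitude and activity.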
# HT1080NT lethal: kills 2HG-producing HT-1080-NT fibrosarcoma cells | HT-1080-NT fibrosarcoma viability, CellTiter-Glo ATP luminescence, 48 h | Potency, µM (titrated, usually from 46.1 µM), for inactives: at the highest dose activity, negative = less viability, most hits filed as cytotoxic | actives 1.6% (n = 360,000) | AID 686970;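 also: NT is the 2HG producing partner of a matched IDH1 knockdown line; potency is read from the fitted curve at half-maximal effect; 0% = DMSO-treated cells and -100% = media-only wells without cells; nearly all actives have a fitted effect of over 55% in size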
#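 Toxicity toward the 2HG-producing NT line was scored as %Activity, normalised to DMSO and no-cell wells, from CellTiter-Glo luminescence after 48 hours' treatment.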
# IL-1B inflam inh: blocks inflammasome-driven IL-1 beta release. activity change, % at 57.5 µM. AID 743279. actives 4.7% (n = 360,000). THP-1 LPS/ATP IL-1B secretion, AlphaLISA, 16 h; active compounds read low; in the data active = activity change below about -50%; inconclusive = mostly about -30% to -49%
#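 Secreted IL-1B measured by AlphaLISA bead assay after 16 h compound exposure of THP-1 cells; compounds (final up to 57.5 uM) added 1 h before LPS (250 ng/mL) and ATP (1.25 mM) stimulation; lower signal means less secretion.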
# * = called active by the depositor; ? = inconclusive; · = no result shown; [ ] = dose if it differs, or a comment. Unless noted, calls follow the shape of the dose curve; as a rule, active = well fitted curve in the direction sought with a large enough effect; inconclusive = small, poorly fitted or top-dose-only effect, or another doubt; inactive = no such curve, though single readings can be large; an effect the other way counts as inactive or inconclusive. Unless noted, % is scaled to controls: 0 for no effect and ±100 for the full control effect.
SMILES,TDP1 cell CPT,DT40 TDP1 no CPT,ELG1 DNA repair,HT1080 IDH1KD tx,HT1080NT lethal,IL-1B inflam inh
O=C(Nc1nc(-c2ccccc2)cs1)C1CCCN(S(=O)(=O)c2cccc([N+](=O)[O-])c2)C1 (centres undefined),21µM*,?,16µM*,-1%,-15%,-25
CCC(=NNC(=O)c1ccc2c(c1)nc(C)n2CC)c1cc(F)ccc1O,13µM*,12µM*,?,?,-6%,81
O=C(CC1C(=O)OCCN1Cc1ccccc1)Nc1cccc(Cl)c1 (centres undefined),?,-24%,·,·,·,·
COc1cc2c(cc1OC)C(C)N(C(=O)c1cccs1)CC2 (centres undefined),?,?,?,-13%,-11%,-16
Cc1ccccc1NC(=O)c1cccc(N2C(=O)C3C4CC(C(Br)C4Br)C3C2=O)c1 (centres undefined),-1%,1%,-2%,14%,5%,14
Cc1ccc(C)c(CS(=O)(=O)c2cn(CC(=O)N3CCC(C)CC3)c3ccccc23)c1,?,16µM*,?,0%,5%,-18
CCn1c(=O)cc(OCC(=O)Nc2ccccc2Cl)c2ccccc21,-10%,-21%,·,·,·,·
CC(C)n1nccc1N(Cc1ccc(Cl)cc1)S(=O)(=O)c1ccccc1,-29%,?,-23%,-22%,-23%,-71*
O=C(c1ccc([N+](=O)[O-])o1)N1CCN(c2nc3c(F)cc(F)cc3s2)CC1,?,?,?,9%,9%,-71*
OCc1cccc(-c2csc(C(O)(c3ccccc3)C(F)(F)F)n2)c1 (centres undefined),?,?,·,?,-25%,37
Cc1nc(N)c(Cc2ccc(Cl)cc2Cl)c(N)n1,12µM*,8.2µM*,?,-1%,-19%,2
Cc1ccc(C2CC(c3cccs3)=NN2C(=O)CSC2=NN3CCCC(=O)N=C3S2)cc1 (centres undefined),13µM*,?,-13%,-3%,-4%,-18
COc1cccc(/C=C(\C#N)c2nc3ccccc3c(=O)[nH]2)c1OC,-26%,?,·,·,·,·
CC[C@]12C(=O)N(C)C[C@H]([C@@H]3C(=O)N(Cc4ccccc4)C(=O)[C@@H]31)N2C(=O)c1ccc(C(F)(F)F)cc1,-11%,-7%,·,7%,20%,-22
Cc1ccc(N2CCn3c2nc2c3c(=O)n(Cc3cccc(Cl)c3)c(=O)n2C)cc1C,?,-21%,·,·,·,·
COc1cc(C(=O)NCCNc2nc3ccc(C)cc3cc2C#N)cc(OC)c1OC,-14%,?,15µM*,-15%,-2%,?
CCN(CC(=O)Nc1ccc(C#N)cc1)CC(=O)Nc1ccc2c(c1)OCCO2,-18%,?,·,3%,-3%,-3
O=S(=O)(c1ccccc1)c1nc(-c2ccco2)oc1SCc1ccc(F)cc1,-17%,?,·,·,·,·
CCC(=O)N/C(N)=N/c1nc(C)c2cc(OC)ccc2n1,13µM*,12µM*,?,?,7%[9.24 µM],-66*
CCCCN1C(C(=O)c2ccccc2)=C(OC(C)=O)c2ccccc2S1(=O)=O,5.2µM*,4.6µM*,·,·,·,·
Cc1cc(C)c2c(N)c(C(=O)Nc3ccccc3Br)sc2n1,-29%,-17%,?,-13%,-1%,-3
O=C(N/N=C/c1c[nH]c2ccc(Br)cc12)c1ccn(Cc2ccc(Cl)cc2Cl)n1,?,21µM*,-15%,?,?,?
COc1ccccc1NC(=S)N(Cc1ccccc1)Cc1ccccn1,?,?,0%,6%,2%,-5
O=C(NCc1ccco1)c1cccc2c1C(=O)c1ccc(/C=C/c3ccccc3)cc1S2(=O)=O,?,23µM*,?,?,?,1
CCCNC(=O)Cn1ncc2c3ccccc3n(CCC)c2c1=O,?,15µM*,·,·,·,·
SMILES,TDP1 cell CPT,DT40 TDP1 no CPT,ELG1 DNA repair,HT1080 IDH1KD tx,HT1080NT lethal,IL-1B inflam inh
Cc1cc(N)c2ccccc2n1,18%,-11%,1%,4%,5%,-16
CNC[C@@H](Cc1ccccc1)NC[C@@H](CC1CCCCC1)NCCCc1ccccc1,8.2µM*,9.2µM*,?,?,?,-101*
CCNC(=S)NN=C1c2ccccc2-c2ccccc21,3.7µM*,3.7µM*,?,-3%,-15%,?
Cc1ccc(/C=C2\C(=O)Nc3ccccc32)o1,1.5µM*,3.7µM*,12%,-7%,4%,2
c1ccc(-c2noc(-c3cccc4ccccc34)n2)nc1,3%,-23%,?,-26%,-8%,0
Cc1ccc(-c2nc(CN(C)Cc3ccc4nccnc4c3)c(C)o2)s1,?,-37%,-15%,8%,14%,16
CC(C)CC(COCc1cccc(Cl)c1)N1CCN(C(=O)c2cccc(C(F)(F)F)c2)CCC1=O (centres undefined),?,?,-12%,-23%,-26%,-16
COc1ccc(-c2nc3cc(NC(=O)CSc4ccc(C)cc4)ccc3o2)cc1,-27%,?,·,·,·,·
O=C(NCC(=O)c1ccccc1)OCc1ccc([N+](=O)[O-])cc1,-14%,-22%,?,-3%,-5%,12
CC(NC(=O)NC(=O)c1cccc(Cl)c1)c1ccccc1 (centres undefined),13µM*,?,-6%,4%,0%,14
CCCC#Cc1cnc2c(c1)C(=O)N([C@H](C)CO)C[C@H](C)[C@@H](CN(C)C(=O)CCN1CCCCC1)O2,-29%,?,·,-5%,-3%,?
COc1ccc(-n2c(SCC(=O)NCC3CCCO3)nc3n[nH]c(C)c3c2=N)cc1 (centres undefined),?,18µM*,2%,-4%,-7%,-56*
COc1ccc(C)cc1Nc1n[n+](-c2ccccc2)c(-c2cc(OC)c(OC)cc2Br)s1,23µM*,16µM*,-1%,-24%,-29%,-11
COC(=O)C1=C(C)N(Cc2ccccc2)C(=NCc2ccc(OC)cc2)N[C@H]1c1cccc(F)c1,15µM*,16µM*,1%,-17%,-20%,?
COC(=O)c1ccc(NC(=S)NCCc2cccc(C)c2)cc1,?,?,4%,0%,9%,181
